Bioassay records from PubChem.
RORg inh: qHTS for inhibitors of ROR gamma transcriptional activity; Nuclear receptor ROR-gamma (Mus musculus), P51450; Drosophila S2 Gal4-RORgamma UAS-luciferase reporter, 20 h; Potency, µM (series often up to 53.6 µM), without a hit: at the highest dose activity change, negative = inhibition, hits mostly inhibitors; actives 5.4% (n = 310,000); AID 2551, 2010; further: nearly all actives have a fitted effect of over 60% in size
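Read-out: Photinus luciferase luminescence; inhibitors lower reporter signal. Insect Schneider cells with Gal4-ROR gamma fusion under metallothionein promoter, UAS reporter; 700 uM final copper sulfate induction, 20 hr, ambient temperature.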
TDP1 cell noCPT: qHTS for Inhibitors of human tyrosyl-DNA phosphodiesterase 1 (TDP1): qHTS in cells in absence of CPT; actives 15% (n = 420,000); Potency, µM (doses to about 46.2 µM), for inactives: top-dose activity change, negative = growth inhibition, usual class: inhibitors; DT40 Tdp1-/- hTDP1 cells, no CPT, ATP luminescence, 48 h; AID 686978, 2013; further: nearly all actives have a fitted effect of over 55% in size
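Luminescent ATP content (CellTiter-Glo) served as the growth readout. Knockout chicken DT40 cells expressing human TDP1 were exposed to compounds without camptothecin for a minimum 48 hr at 37 °C.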
DT40 TDP1 CPT: qHTS for Inhibitors of human tyrosyl-DNA phosphodiesterase 1 (TDP1): qHTS in cells in presence of CPT; chicken DT40 Tdp1-/-;hTDP1 cells + 20 nM CPT, ATP luminescence, 48 h; Potency, µM (series often up to 46.2 µM), for the others: top-dose activity change, negative = growth inhibition, usual class: inhibitors; actives 12% (n = 420,000); further: nearly all actives have a fitted effect of over 55% in size
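Cell growth measured by CellTiter-Glo luminescence after a minimum 48 h, 37 C compound exposure with 20 nM CPT in Tdp1-knockout DT40 cells stably expressing hTDP1, seeded 400/well; qHTS titration format.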
TDP1 inh: qHTS Assay for Inhibitors of Tyrosyl-DNA Phosphodiesterase (TDP1). actives 0.28% (n = 350,000). Potency, µM (titrated, usually from 130 µM), for the others: at the highest dose activity change, negative = inhibition, most hits filed as inhibitors. recombinant TDP1, AlphaScreen DNA substrate cleavage. Tyrosyl-DNA phosphodiesterase 1 (Homo sapiens), Q9NUW8. AID 485290, 2010; further: nearly all actives have a fitted effect of over 40% in size
Target sequence (Q9NUW8 whole entry, looked up): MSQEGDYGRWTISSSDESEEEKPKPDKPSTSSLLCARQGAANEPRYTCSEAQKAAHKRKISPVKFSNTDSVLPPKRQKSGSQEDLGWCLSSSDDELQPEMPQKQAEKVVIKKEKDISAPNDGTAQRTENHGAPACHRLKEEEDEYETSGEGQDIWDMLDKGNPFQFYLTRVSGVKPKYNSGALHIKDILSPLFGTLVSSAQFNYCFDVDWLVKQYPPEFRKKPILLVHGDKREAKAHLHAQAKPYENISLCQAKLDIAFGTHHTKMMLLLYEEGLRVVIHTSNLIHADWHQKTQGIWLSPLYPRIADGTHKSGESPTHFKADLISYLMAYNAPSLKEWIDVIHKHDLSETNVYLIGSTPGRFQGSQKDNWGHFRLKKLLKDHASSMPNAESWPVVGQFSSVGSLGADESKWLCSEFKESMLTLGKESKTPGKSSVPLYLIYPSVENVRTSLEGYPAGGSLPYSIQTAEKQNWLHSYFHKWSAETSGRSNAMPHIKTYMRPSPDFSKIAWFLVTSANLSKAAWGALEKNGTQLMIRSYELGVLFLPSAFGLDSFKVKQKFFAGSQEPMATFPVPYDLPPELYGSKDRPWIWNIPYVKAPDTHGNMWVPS
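Recombinant human Tdp1 (E. coli-expressed, 1 nM final) preincubated with compounds 15 min at room temperature, then 5'-biotin/3'-phosphotyrosine-FITC DNA substrate (15 nM final) added for 5 min. AlphaScreen beads (10 ug/ml final) added 10 min; cleavage lowers signal.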
Gal4-VP16 FLuc: VP16 counterscreen qHTS for inhibitors of ROR gamma transcriptional activity; actives 3.5% (n = 310,000); Drosophila S2 Gal4-VP16 UAS-luciferase, luminescence, 20 h; Potency, µM (top dose mostly 53.6 µM), without a hit: at the highest dose activity, negative = inhibition, actives largely listed as inhibitors;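 further: Gal4-VP16 expression switched on by copper sulfate through the metallothionein promoter; nearly all actives have a fitted effect of over 50% in size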
The depositor's hits bear a star; ? = inconclusive; / = no result shown; [ ] = remark or other dose. An excerpt weighted towards active compounds, which were near 19% of everything screened. The call rests on the fitted dose curve; in most records, active means well fitted curve in the direction sought with a large enough effect; inconclusive means small, poorly fitted or top-dose-only effect, or another doubt; inactive means no such curve, though single readings can be large; an effect the other way counts as inactive or inconclusive. On the % scale 0 is the no-effect control and ±100 the full control effect; potency means the concentration at half of the fitted maximal effect.

SMILES | RORg inh | TDP1 cell noCPT | DT40 TDP1 CPT | TDP1 inh | Gal4-VP16 FLuc
Cc1nc(NC(=O)c2ccccc2)sc1-c1csc(NCCc2ccccc2)n1 | -29% | 16µM* | 23µM* | 3% | 2%
CCCCSc1nnc([C@H](C)NC(=O)OC(C)(C)C)o1 | -33% | -6% | -11% | -2% | -16%
CC(C)Cn1c(-c2ccco2)csc1=Nc1cccnc1 | -42% | ? | ? | 2% | -5%
CCCCNC(=S)NNC(=O)c1ccco1 | 13µM* | -1% | 1% | 5% | ?
COc1ccc(CNC(=O)C[C@@H]2C[C@H]3c4cc(NC(=O)NC5CCCC5)ccc4O[C@H]3[C@H](CO)O2)cc1 | / | 13µM* | ? | / | /
CCOC(=O)c1cc(C(=O)c2ccccc2O)cn2c(=O)c3c(C)c(C)sc3nc12 | 7% | / | / | -5% | -2%
COc1ccc(C(CNc2ccc(S(=O)(=O)N3CCN(C)CC3)cc2[N+](=O)[O-])N(C)C)cc1 (configuration not stated) | / | 21µM* | -12% | 1% | /
COc1ccc(CN(C)Cc2nc3scc(-c4ccccc4)c3c(=O)[nH]2)cc1OC | 1.4µM* | 6.5µM* | 13µM* | 8% | 2.5µM*
Cc1sc(NC(=O)c2cc(-c3ccc(Cl)cc3)nc3ccccc23)c(C(N)=O)c1C | ? | 10µM* | 8.2µM* | -2% | ?
CCCc1ccc2oc(C(=O)N(Cc3nccn3C)C(C)C)c(C)c2c1 | 11µM* | 2.1µM* | 5.2µM* | 6% | -3%
Cc1cccc(C(=O)NCCc2nc3ccccc3n2Cc2ccc(Cl)cc2)c1 | / | ? | 21µM* | 10% | /
CC1CCCC(NC(=O)CCNC(=O)c2ccc(Br)cc2)C1C (configuration not stated) | / | -12% | -19% | / | /
CC(=O)NNC(=O)c1ccncc1 | 17% | -1% | -8% | 3% | -5%
COc1ccc(-c2c(C#N)c(SCC(=O)Nc3ccc(C)c(C)c3)nc(C)c2C(=O)Nc2ccc(Cl)cc2)cc1 | / | 0% | 1% | -6%[12.3 µM] | /
Cc1ccc(CNC(=O)CSc2ncc(C(=O)Nc3ccccc3)c(=O)n2C)cc1 | / | 15µM* | 12µM* | 0% | /
Cc1ccc(NC(=O)c2cnc(SCC(=O)NCC3CCCO3)n(C)c2=O)cc1C (configuration not stated) | / | 23µM* | 21µM* | / | /
COc1ccc(/C=C2\SC(=S)N(CCC(=O)NCCc3ccc(O)cc3)C2=O)cc1 | 10% | 16µM* | ? | 7% | -4%
COc1cc2ccccc2cc1C(=O)N/N=C/c1cccnc1 | -3% | ? | 15µM* | 3% | 1%
CCc1c(C)nc2ncnn2c1Nc1ccccc1C | 8% | ? | ? | 2% | -2%
Cc1ccccc1C(=O)Nc1cccc(C(=O)OCc2cc(=O)n3c4c(sc3n2)CCCC4)c1 | / | ? | ? | 6% | /
Cc1ccc(S(=O)(=O)N2C[C@H]3N(C(=O)OC(C)C)N(C(=O)OC(C)C)C[C@H](OC(=O)NC4CC4)[C@@]3(O)C2)cc1 | / | ? | -25% | / | /
COc1ccc(CCC(=O)NCCS(=O)(=O)N2CCN(c3ccccc3F)CC2)cc1 | / | ? | ? | 0% | /
CC1CCCN(c2ccc(C(=O)Nc3cccnc3)cc2[N+](=O)[O-])C1 (configuration not stated) | ? | ? | 16µM* | 8% | -10%
CCN(CC)S(=O)(=O)c1cccc(C(=O)Nc2ccccc2C(=O)Nc2ccc(Cl)cc2)c1 | / | 18µM* | ? | -5% | /
Cc1ccc(N2C(=O)c3ccccc3C2Nc2ccccc2)nc1 (configuration not stated) | 18% | ? | ? | 4% | 15%
O=C(O)c1cc(/C=C/C(=O)c2cc(F)ccc2O)c2c(c1)COCO2 | 13µM* | ? | -29% | / | 10µM*
Cn1c(NCc2ccccc2)cc(=O)n(C)c1=O | 4% | -3% | -8% | -4% | -1%
Cc1ccc(-c2n[nH]c(=S)n2/N=C/c2sccc2C)cc1 | ? | 8% | 6% | -1% | -2%
Cc1ccc(S(=O)(=O)N2CCOCC2)cc1NC(=O)COC(=O)c1cc[n+]([O-])cc1 | / | -2% | -2% | 0%[56.1 µM] | /
